For test [1], the target named is Acetylcholinesterase (Homo sapiens) (UniProt P22303). Kind of test: Acetylcholinesterase (AChE) small molecule antagonists: enzyme-based qHTS assay (AID 1347397; calls by dose curve; further: nearly all actives have a fitted effect of over 55% in size). To be noted: Potency: AChE enzyme activity inhibition. The method, boiled down:
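Colorimetric DTNB readout of acetylthiocholine hydrolysis, 10 min at room temperature, after 30 min room-temperature exposure of 50 mU/mL recombinant human enzyme to compound; DMSO vehicle control.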

For test [2] the target is unchanged. The test can be described thus: Acetylcholinesterase (AChE) small molecule antagonists: fluorescence cell-based qHTS assay (AID 1347398; calls by dose curve; further: nearly all actives have a fitted effect of over 50% in size). To be noted: Potency: AChE activity. The method, boiled down:
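Cellular AChE activity read as thiocholine from acetylthiocholine hydrolysis, detected by Thiolite Green fluorescence at 490/520 nm after 40 min at room temperature. Compounds were pre-incubated 30 min at 37 C on adherent SH-SY5Y cells.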

The target is the same in test [3]. The test can be described thus: Acetylcholinesterase (AChE) small molecule antagonists: enzyme-based qHTS assay with human liver microsomes (AID 1347399; calls by dose curve; further: nearly all actives have a fitted effect of over 60% in size). To be noted: Potency: qHTS inhibition. Summed up:
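Recombinant human AChE (50 mU/mL in the enzyme mix) and human liver microsomes (0.25 mg/mL final) were preincubated with compound and NADPH (0.25 mg/mL final) for 30 min at 37 C. Acetylthiocholine/DTNB was then added; thiocholine was read colorimetrically after 10 min at room temperature.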

In test [4] the target is Cytochrome P450 2D6 (Homo sapiens) (UniProt P10635). Kind of test: Cytochrome P450 Family 2 Subfamily D Member 6 (CYP2D6) small molecule antagonists: luciferase reporter qHTS assay (AID 1671196). Further: nearly all actives have a fitted effect of over 50% in size. The method, boiled down: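 Room-temperature luminescent CYP2D6 activity assay: compound preincubated 10 min with enzyme–substrate mix, NADPH-initiated reaction 1 h, detection reagent 20 min before reading.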
Cytochrome P450 2D6 (Homo sapiens), sequence (P10635 whole entry, looked up): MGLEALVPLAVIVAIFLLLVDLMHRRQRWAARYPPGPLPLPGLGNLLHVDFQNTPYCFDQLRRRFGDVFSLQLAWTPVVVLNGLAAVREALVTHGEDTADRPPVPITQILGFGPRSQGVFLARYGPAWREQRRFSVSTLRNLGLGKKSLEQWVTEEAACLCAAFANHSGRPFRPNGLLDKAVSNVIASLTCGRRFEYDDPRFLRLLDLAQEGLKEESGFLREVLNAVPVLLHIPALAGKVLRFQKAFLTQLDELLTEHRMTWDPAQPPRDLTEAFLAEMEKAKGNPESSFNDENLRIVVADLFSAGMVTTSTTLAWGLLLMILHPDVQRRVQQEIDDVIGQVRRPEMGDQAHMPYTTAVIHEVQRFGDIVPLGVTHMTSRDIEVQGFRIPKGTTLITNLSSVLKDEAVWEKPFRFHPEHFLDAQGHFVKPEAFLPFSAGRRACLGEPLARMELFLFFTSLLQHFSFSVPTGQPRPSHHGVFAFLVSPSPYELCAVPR

Test [5] deals with Cytochrome P450 2C19 (Homo sapiens) (UniProt P33261). The test can be described thus: Cytochrome P450 Family 2 Subfamily C Member 19 (CYP2C19) small molecule antagonists: luciferase reporter qHTS assay (AID 1671197). Further: nearly all actives have a fitted effect of over 65% in size. The method, boiled down:
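Luminescent readout of CYP2C19 activity: luciferin product detected 20 min after adding detection reagent. Before that, compound and enzyme-substrate mix preincubated 10 min at room temperature; NADPH-regenerating system started a 1 h, 37C reaction. Ketoconazole as positive control.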

For test [6], the target named is Cytochrome P450 2C9 (Homo sapiens) (UniProt P11712). The test can be described thus: Cytochrome P450 Family 2 Subfamily C Member 9 (CYP2C9) small molecule antagonists: luciferase reporter qHTS assay (AID 1671198). Further: nearly all actives have a fitted effect of over 50% in size. The method, boiled down:
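Enzyme-substrate mix preincubated with compound 10 min at room temperature; reaction started with NADPH regeneration solution, 1 h 37C. Luminescent luciferin product read after 20 min detection reagent.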

Test [7] has as its target Cytochrome P450 1A2 (Homo sapiens) (UniProt P05177). The test can be described thus: Cytochrome P450 Family 1 Subfamily A Member 2 (CYP1A2) small molecule antagonists: luciferase reporter qHTS assay (AID 1671199). Further: nearly all actives have a fitted effect of over 50% in size. Summed up:
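Room-temperature CYP1A2 reaction with proluciferin substrate: compounds added from DMSO, 10 min preincubation, NADPH regeneration for 1 h. Luciferin detection reagent then added; luminescence recorded as RLU.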

The target in test [8] is Cytochrome P450 3A4 (Homo sapiens) (UniProt P08684). Kind of test: Cytochrome P450 Family 3 Subfamily A Member 4 (CYP3A4) small molecule antagonists: luciferase reporter qHTS assay (AID 1671201). Further: nearly all actives have a fitted effect of over 50% in size. The method, boiled down: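 Luminescent readout (RLU) proportional to CYP3A4 activity, from luciferin generated off a proluciferin substrate. Enzyme–substrate mix plus compound 10 min at room temp, NADPH regeneration 1 h, detection reagent 20 min.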
Cytochrome P450 3A4 (Homo sapiens), sequence (P08684 whole entry, looked up): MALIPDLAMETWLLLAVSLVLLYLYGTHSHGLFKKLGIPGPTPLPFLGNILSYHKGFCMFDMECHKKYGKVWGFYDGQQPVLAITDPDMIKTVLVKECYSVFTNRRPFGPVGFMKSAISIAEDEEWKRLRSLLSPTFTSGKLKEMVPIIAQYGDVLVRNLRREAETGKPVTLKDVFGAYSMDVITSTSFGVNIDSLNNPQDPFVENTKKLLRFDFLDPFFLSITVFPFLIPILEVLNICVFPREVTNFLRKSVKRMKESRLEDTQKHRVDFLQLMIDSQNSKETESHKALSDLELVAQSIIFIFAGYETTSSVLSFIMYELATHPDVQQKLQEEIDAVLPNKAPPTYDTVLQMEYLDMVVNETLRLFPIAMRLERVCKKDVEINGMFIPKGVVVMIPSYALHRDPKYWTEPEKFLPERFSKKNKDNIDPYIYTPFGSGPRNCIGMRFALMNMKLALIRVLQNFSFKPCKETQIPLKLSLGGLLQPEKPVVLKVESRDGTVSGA

The target in test [9] is Voltage-gated inwardly rectifying potassium channel KCNH2 (Homo sapiens) (UniProt Q12809). The test can be described thus: Human Ether-a-go-go-Related Gene (hERG) channel small molecule antagonists: fluorescence cell-based qHTS assay (AID 1671200). Further: nearly all actives have a fitted effect of over 50% in size. Summed up:
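Read-out: thallium influx as a surrogate for potassium, tracked as fluorescence (480 nm ex/540 nm em) every second for 2 min after Stimulus Buffer addition in dye-loaded hERG-U2OS cells.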

Results filed as inconclusive are left out. Active and inactive are the calls of the source. Unless noted, the call rests on the fitted dose curve; in most records, active means well fitted curve in the direction sought with a large enough effect in the repeat runs; inconclusive means weak or mixed curves; inactive means no such curve, though single readings can be large; an effect the other way counts as inactive or inconclusive.
Potency means the concentration at half of the fitted maximal effect.

Cytochrome P450 2C19 (Homo sapiens), sequence (P33261 whole entry, looked up): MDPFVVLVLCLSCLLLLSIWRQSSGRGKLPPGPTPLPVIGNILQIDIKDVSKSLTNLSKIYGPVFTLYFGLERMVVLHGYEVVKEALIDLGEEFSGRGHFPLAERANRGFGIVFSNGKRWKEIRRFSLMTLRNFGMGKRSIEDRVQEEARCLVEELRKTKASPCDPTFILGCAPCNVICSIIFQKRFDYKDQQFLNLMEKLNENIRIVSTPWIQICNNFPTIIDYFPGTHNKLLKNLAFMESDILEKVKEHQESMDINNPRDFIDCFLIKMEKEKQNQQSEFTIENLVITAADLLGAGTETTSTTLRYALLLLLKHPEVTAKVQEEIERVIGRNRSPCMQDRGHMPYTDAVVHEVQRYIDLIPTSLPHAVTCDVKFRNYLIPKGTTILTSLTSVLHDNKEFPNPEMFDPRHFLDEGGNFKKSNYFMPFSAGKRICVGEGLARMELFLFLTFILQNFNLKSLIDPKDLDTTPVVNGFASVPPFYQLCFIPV
Acetylcholinesterase (Homo sapiens), sequence (P22303 whole entry, looked up): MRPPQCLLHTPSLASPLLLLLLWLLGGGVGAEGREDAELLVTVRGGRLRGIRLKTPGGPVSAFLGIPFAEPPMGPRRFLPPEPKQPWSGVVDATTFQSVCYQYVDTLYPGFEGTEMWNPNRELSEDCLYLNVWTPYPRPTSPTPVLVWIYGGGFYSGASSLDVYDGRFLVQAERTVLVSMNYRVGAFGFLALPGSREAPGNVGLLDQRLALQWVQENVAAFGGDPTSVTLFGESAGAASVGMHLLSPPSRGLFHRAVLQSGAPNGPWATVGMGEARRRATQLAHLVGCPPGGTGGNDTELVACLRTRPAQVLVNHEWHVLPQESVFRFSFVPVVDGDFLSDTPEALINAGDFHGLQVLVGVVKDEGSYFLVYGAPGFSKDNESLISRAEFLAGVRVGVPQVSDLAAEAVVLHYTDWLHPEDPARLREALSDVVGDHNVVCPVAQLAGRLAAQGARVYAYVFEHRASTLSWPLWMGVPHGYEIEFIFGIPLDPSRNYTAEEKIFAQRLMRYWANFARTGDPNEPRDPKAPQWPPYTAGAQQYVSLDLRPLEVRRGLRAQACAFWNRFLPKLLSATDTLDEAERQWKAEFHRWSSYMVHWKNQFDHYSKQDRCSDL
Voltage-gated inwardly rectifying potassium channel KCNH2 (Homo sapiens), sequence (Q12809 whole entry, looked up): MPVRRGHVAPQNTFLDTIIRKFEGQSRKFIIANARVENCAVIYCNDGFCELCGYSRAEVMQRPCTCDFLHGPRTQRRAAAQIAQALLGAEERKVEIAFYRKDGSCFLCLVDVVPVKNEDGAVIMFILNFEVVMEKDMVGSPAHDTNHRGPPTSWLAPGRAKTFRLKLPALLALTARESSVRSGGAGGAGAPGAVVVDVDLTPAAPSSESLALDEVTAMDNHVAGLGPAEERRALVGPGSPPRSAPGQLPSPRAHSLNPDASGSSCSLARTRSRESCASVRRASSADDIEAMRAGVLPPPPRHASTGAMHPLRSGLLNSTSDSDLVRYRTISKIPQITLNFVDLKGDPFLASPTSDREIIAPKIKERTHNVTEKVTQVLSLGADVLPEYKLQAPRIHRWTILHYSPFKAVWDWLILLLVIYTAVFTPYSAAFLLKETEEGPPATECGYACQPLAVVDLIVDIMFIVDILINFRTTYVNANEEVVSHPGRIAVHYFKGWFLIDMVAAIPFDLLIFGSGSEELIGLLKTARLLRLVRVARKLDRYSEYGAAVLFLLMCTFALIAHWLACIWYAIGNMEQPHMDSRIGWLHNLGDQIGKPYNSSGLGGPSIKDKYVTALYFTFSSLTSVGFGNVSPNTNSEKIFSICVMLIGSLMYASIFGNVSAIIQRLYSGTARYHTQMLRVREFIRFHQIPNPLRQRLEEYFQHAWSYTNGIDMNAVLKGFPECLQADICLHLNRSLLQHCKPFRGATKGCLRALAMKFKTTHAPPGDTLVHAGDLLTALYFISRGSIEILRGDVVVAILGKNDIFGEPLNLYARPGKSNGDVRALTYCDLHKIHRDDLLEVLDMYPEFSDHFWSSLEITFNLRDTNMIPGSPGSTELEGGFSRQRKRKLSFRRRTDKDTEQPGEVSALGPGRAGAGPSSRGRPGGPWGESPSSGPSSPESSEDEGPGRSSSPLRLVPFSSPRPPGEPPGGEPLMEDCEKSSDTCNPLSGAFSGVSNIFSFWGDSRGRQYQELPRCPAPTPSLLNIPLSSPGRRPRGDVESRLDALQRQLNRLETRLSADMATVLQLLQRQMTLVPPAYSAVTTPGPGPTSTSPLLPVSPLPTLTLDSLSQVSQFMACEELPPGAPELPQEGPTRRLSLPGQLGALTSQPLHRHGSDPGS
Cytochrome P450 2C9 (Homo sapiens), sequence (P11712 whole entry, looked up): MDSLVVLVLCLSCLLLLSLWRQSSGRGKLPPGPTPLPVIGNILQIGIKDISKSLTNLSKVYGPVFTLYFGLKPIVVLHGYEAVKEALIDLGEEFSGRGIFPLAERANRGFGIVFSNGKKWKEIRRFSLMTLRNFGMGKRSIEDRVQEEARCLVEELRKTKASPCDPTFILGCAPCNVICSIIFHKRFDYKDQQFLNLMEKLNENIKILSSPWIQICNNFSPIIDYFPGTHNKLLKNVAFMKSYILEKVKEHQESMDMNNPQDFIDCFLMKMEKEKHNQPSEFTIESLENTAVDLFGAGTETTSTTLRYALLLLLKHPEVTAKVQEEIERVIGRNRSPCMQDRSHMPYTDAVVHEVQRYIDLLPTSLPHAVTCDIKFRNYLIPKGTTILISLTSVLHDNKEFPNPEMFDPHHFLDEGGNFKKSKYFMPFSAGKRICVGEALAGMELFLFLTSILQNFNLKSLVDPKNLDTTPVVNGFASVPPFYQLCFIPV
Cytochrome P450 1A2 (Homo sapiens), sequence (P05177 whole entry, looked up): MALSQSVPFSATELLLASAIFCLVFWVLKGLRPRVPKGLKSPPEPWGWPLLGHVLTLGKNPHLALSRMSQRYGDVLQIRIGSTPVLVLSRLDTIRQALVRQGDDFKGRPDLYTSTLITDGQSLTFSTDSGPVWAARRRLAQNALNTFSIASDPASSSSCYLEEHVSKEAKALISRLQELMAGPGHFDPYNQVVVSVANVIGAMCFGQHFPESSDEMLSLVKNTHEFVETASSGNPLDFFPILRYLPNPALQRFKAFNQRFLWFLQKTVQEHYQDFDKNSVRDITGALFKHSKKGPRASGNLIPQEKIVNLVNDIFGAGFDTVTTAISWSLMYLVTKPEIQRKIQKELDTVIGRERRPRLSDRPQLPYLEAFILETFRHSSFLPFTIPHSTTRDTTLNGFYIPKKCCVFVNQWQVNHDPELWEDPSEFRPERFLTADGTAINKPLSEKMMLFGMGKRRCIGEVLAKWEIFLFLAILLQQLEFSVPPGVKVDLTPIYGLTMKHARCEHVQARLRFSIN

For the compound `CCC(C)c1cc([N+](=O)[O-])cc([N+](=O)[O-])c1OC(=O)C=C(C)C` (stereo not given), the Potency result in test [1], in test [2], in test [3], in test [4] and in test [8] was “inactive” throughout. Besides, the Potency in test [5], in test [6] and in test [7] was 35.6 µM (active) each time.

Take `C=CCOC(N)=O`: the Potency result in test [1], in [2], in test [3], in test [4], in [5] and in [6] was “inactive” each time. Further, the Potency result in test [9] and in [8] was “inactive” each time.

As for `Oc1c(Br)c(Br)c(Br)c(Br)c1Br`, the Potency result in [1], in test [2], in test [3], in test [4], in test [5] and in test [9] was “inactive” in each case. Moreover, the Potency result in test [8] was “inactive”. The Potency in [7] is 56.8 µM (active).

`Cc1ccc(C(=O)Cl)cc1`: the Potency result in test [1], in test [2], in test [3], in test [4], in test [6] and in [7] was “inactive” in each case. For the same compound, the Potency entry in [9] was “inactive”.

Turning to `C[C@@H]1O[C@@H](O[C@H]2C[C@@H](O)[C@]3(CO)[C@H]4[C@H](O)C[C@]5(C)[C@@H](C6=CC(=O)OC6)CC[C@]5(O)[C@@H]4CC[C@]3(O)C2)[C@H](O)[C@H](O)[C@H]1O`, the Potency result in test [1], in [2], in test [3], in [4], in test [5] and in test [6] was “inactive” throughout. For the same compound, the Potency entry in test [9] and in test [8] was “inactive” in each case.

On to `CNC(C)Cc1ccc2c(c1)OCO2` (stereo not given), for which the Potency result in [1], in [2], in test [3], in [6], in [7] and in test [9] was “inactive” in each case. In addition, the Potency entry in test [8] is “inactive”. In addition, the Potency in [4] was 0.491 µM (active).

In the case of `CCc1ccccc1C`, the Potency entry in [1], in [2], in test [3], in test [4], in test [5] and in test [7] was “inactive” each time. Moreover, in test [9], the Potency entry was “inactive”.

Consider `CCc1cc(C)cc(CC)c1-c1c(OC(=O)C(C)(C)C)n2n(c1=O)CCOCC2`, for which the Potency result in test [1], in test [2], in test [3], in test [6], in test [7] and in test [9] was “inactive” throughout. For the same compound, the Potency in test [8] was 8.94 µM (active).

In the case of `CC(=O)OC1(c2ccccc2)CCN(CCc2ccccc2)CC1`, the Potency result in test [1], in test [2], in [3], in [7] and in test [8] was “inactive” each time. Also, the Potency in test [5] was 40.9 µM (active); in test [9] it was 25.1 µM (active).

As for `Oc1cccc(-c2ccccc2)c1`, the Potency result in [1], in test [2], in test [3] and in test [9] was “inactive” each time. Further, the figures for the Potency in test [5] and in test [7] were 35.6 µM (active) and 17.8 µM (active), respectively.

Regarding `CCOC(=O)OC1=C(c2cc(C)ccc2C)C(=O)NC12CCC(OC)CC2` (stereo not given), the Potency result in [1], in test [2], in [3] and in [9] was “inactive” in each case. Further, the values for the Potency in test [7] and in [8] were 44.8 µM (active) and 1.12 µM (active), respectively.

`Nc1ccc(Cl)cc1C(=O)c1ccccc1`: the Potency result in test [1], in [2] and in test [3] was “inactive” each time. Also, the Potency in test [5] and in test [7] was 15.9 µM (active) in each case.

For `CC(=O)O[C@H]1CC[C@@]2(C)C(=CC[C@@H]3[C@@H]2CC[C@]2(C)C(=O)CC[C@@H]32)C1`, the Potency entry in test [1], in test [2], in [3], in test [7] and in test [8] was “inactive” each time. The Potency in test [5] is 31.7 µM (active); in test [9], 49 µM (active).

Turning to `CCCCOCN(C(=O)CCl)c1c(CC)cccc1CC`, the Potency result in [1], in test [2], in [3] and in test [9] was “inactive” in each case. Besides, the results for the Potency in [5], in test [6] and in test [8] were 0.894 µM (active), 3.99 µM (active) and 7.1 µM (active), respectively.

Take `OC(Cc1ccccc1Cl)(Cn1cncn1)C1(Cl)CC1` (stereo not given): the Potency result in [1], in test [2], in test [3] and in test [9] was “inactive” in each case. The Potency in [7] was 0.796 µM (active).

As for `BrC(Br)C(Br)(Br)Br`, the Potency result in [1], in [2], in test [3] and in test [8] was “inactive” in each case. The Potency in [6] and in test [7] was 31.9 µM (active) throughout.

As for `ClCc1ccccc1CCl`, the Potency result in test [1], in test [2], in test [3], in test [5], in [6] and in test [9] was “inactive” throughout. The Potency entry in test [8] is “inactive”.

For the compound `CCOP(=S)(OCC)OC(Cl)C(Cl)(Cl)Cl` (stereo not given), the Potency in test [1] is 79.6 µM (active); in [2] it was 31.7 µM (active); in test [3] it was 28.3 µM (active); in test [6] it was 3.99 µM (active); in test [7], 35.6 µM (active); in [8], 3.99 µM (active).

`Cn1[nH]nnc1=S`: the Potency result in test [1], in test [2], in [3], in test [9] and in [8] was “inactive” each time. The Potency in test [5] is 56.4 µM (active); in test [6], 71 µM (active).

With `CC(C)(C)C(O)C(Oc1ccc(-c2ccccc2)cc1)n1cncn1` (stereo not given), the Potency entry in [1], in [2], in test [3] and in test [9] was “inactive” each time. In addition, the Potency in test [6] was 10 µM (active).

In the case of `CCOc1cc(C(C)(C)C)ccc1C1COC(c2c(F)cccc2F)=N1` (stereo not given), the Potency entry in test [1], in test [2] and in test [3] was “inactive” in each case. For the same compound, the values for the Potency in test [5], in [7] and in test [9] were 3.42 µM (active), 24.2 µM (active) and 13.3 µM (active), respectively.

In the case of `Nc1c(Oc2ccccc2)cc(O)c2c1C(=O)c1ccccc1C2=O`, the Potency entry in test [1], in test [2], in test [3], in test [9] and in [8] was “inactive” each time. The Potency in test [6] was 17.4 µM (active); in test [7], 1.23 µM (active).

On to `C[C@H]1CC[C@@H]2[C@@H](C)[C@H]3[C@H](C[C@H]4[C@@H]5CC=C6CC(O[C@@H]7O[C@H](CO)[C@H](O)[C@H](O[C@@H]8O[C@H](CO)[C@@H](O)[C@H](O)[C@H]8O)[C@H]7O[C@H]7O[C@@H](C)[C@H](O)[C@@H](O)[C@H]7O)CC[C@]6(C)[C@H]5CC[C@]34C)N2C1` (stereo not given in full), for which the Potency entry in [1], in test [3], in test [5], in test [6], in [9] and in [8] was “inactive” throughout. Besides, in test [2], the Potency is 2.92 µM (active).

For `CCCCCCCCCCCCCN1CC(C)OC(C)C1` (stereo not given), the Potency result in test [1], in test [2], in test [3], in test [5], in test [7] and in test [8] was “inactive” each time. For the same compound, the Potency in test [9] is 13.8 µM (active).

In the case of `S=C(SSC(=S)N1CCCCC1)N1CCCCC1`, the Potency entry in [1], in [3] and in test [9] was “inactive” throughout. The Potency is 38.9 µM (active) in test [2] and 6.92 µM (active) in [5].

For `CN(C)c1ccc(N=Nc2ccccc2)cc1`, the Potency result in test [1], in [2], in test [3] and in test [9] was “inactive” each time. Moreover, the Potency in [6] was 15.9 µM (active); in test [7], 3.56 µM (active).

For `N#Cc1c(-c2ccc(Cl)cc2)[nH]c(C(F)(F)F)c1Br`, the Potency result in [1], in [2] and in test [3] was “inactive” throughout. Besides, the figures for the Potency in test [6] and in test [7] were 11.2 µM (active) and 0.317 µM (active), respectively.

For `CC(C)(O)c1cnn2c(-c3ccc(F)c(-c4c(F)cccc4C#N)c3)cnc2n1`, the Potency result in [1], in test [3] and in test [9] was “inactive” in each case. Besides, the Potency in test [2] is 28.3 µM (active); in [5] it was 8.94 µM (active); in test [6], 1.26 µM (active); in test [8], 35.6 µM (active).

The record behind these values is PubChem BioAssay (Tox21).
